NadD inh: inhibitors of S. aureus NadD, primary screen, biochemical, colorimetric, uHTS; purified NadD enzyme, colorimetric absorbance read-out; Nicotinate-nucleotide adenylyltransferase NadD (Staphylococcus aureus N315); inhibition, % at 20 µM; 360,000 tested, 0.78% active; AID 602399, 2012; in the data active means inhibition above about 26%
PP1 inh: PP1-alpha phosphatase inhibitors, primary screen, counter-screen for PP5 inhibitor project, biochemical, fluorescence, OMFP substrate, single point; purified PP1alpha; inhibition, % at 6.7 µM; 320,000 tested, 0.9% active; AID 2235, 2010;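 active means inhibition above the mean inhibition of all tested compounds plus 3 SD, computed separately for each screening campaign, cut at about 15% in these data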
GRK2 aptamer HTS: compounds blocking aptamer binding on GRK2 – biochemical, human GRK2, bead flow cytometry, HTS, primary screen; Beta-adrenergic receptor kinase 1 (Homo sapiens), P25098; FAM-aptamer displacement from GRK2; inhibition of aptamer binding, % at 10 µM; 330,000 tested, 0.59% active; AID 488847, 2010;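 active means inhibition of aptamer binding above 40%, roughly 3 SD of noise, on plates passing a quality check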;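 further: median bead fluorescence of bound FAM aptamer so fluorescent compounds give negative values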
Beta2AR agonist: beta2AR agonists driving receptor internalization, primary screen, cell-based, FAP fluorogen, flow cytometry. Beta-2 adrenergic receptor (Homo sapiens), P07550. Am2.2-beta2AR cells. response, % (concentration not given with the values). 340,000 tested, 0.43% active. AID 504454, 2011;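 active means response above a set limit, near 3 SD of response in nonfluorescent compounds, cut at about 42% in these data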
Target sequence (P07550 whole entry, looked up): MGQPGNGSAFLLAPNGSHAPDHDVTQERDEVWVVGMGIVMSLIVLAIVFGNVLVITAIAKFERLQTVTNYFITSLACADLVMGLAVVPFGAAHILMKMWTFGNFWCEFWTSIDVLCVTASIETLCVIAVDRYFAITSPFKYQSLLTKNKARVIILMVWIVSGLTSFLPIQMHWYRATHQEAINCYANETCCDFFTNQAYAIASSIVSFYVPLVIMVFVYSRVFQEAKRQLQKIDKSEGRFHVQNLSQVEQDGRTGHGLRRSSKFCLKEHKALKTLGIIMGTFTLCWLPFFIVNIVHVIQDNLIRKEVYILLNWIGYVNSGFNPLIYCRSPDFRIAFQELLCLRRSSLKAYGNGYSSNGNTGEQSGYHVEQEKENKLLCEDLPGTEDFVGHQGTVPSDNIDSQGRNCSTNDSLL
Exocytosis inh: LAMP-1 surface exposure blockers, TALL-104 cells – cell-based, flow cytometry, MLPCN library, primary screen; TALL-104 LAMP-1 surface exposure; cells stimulated with thapsigargin and PMA; inhibition, % at 10 µM; 360,000 tested, 0.66% active;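 active means inhibition above about 55%, limit read from the data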
NadD inh conf: inhibitors of S. aureus NadD, confirmation, biochemical, colorimetric, single concentration; shares compounds with NadD inh; inhibition, % at 20 µM; 2,000 tested, 13% active; purified S. aureus NadD, colorimetric enzyme assay; in the data active means inhibition mostly above about 42%, no sharp cut-off; inactive means mostly below about 42%
* hit, by the source's call; · = not tested or not shown. Compounds with a hit are over-represented: about 2.9% of the library has one in this group of screens.

SMILES | NadD inh | PP1 inh | GRK2 aptamer HTS | Beta2AR agonist | Exocytosis inh | NadD inh conf
Cc1ccc2[nH]c(O)c(N=Nc3ccccc3[N+](=O)[O-])c2c1 | -1 | · | · | -29 | -5 | ·
NC(=S)NNc1cccc2cccnc12 | 34* | 15 | 2 | 7 | 2 | 18
CC1CCC(NC(=O)CN2CCCN(Cc3ccc(F)cc3Cl)C2=O)CC1 (centres undefined) | 1 | -1 | 14 | 1 | -1 | ·
Cc1ccc(C(OCCN(C)C)c2cccc(C(F)(F)F)c2)cc1 (centres undefined) | -4 | -4 | 5 | 5 | 2 | ·
O=C(O)c1cccc(NC(=S)N/N=C/c2ccccc2OCc2cccc(Br)c2)c1 | 51* | · | · | 13 | -1 | 72*
Cc1ccccc1CN1CCN(C(=O)[C@H]2O[C@@H](n3cnc4c(N)ncnc43)[C@H](O)[C@@H]2O)CC1 | -5 | · | · | · | -2 | ·
COc1ccc(NC(C)=O)cc1NC(=O)c1ccc2ccccc2c1 | 3 | -1 | 4 | -1 | 0 | ·
Cc1cc(C=O)c(C)n1-c1cccc(C(=O)O)c1 | 0 | -2 | 15 | 2 | -2 | ·
O=C1Nc2ccccc2-c2nnnn2C1N1CCCCC1 (centres undefined) | · | · | · | · | -4 | ·
O=C(O)c1cccc(NC(=S)NC(NC(=O)c2cccc([N+](=O)[O-])c2)C(Cl)(Cl)Cl)c1 (centres undefined) | 64* | 6 | 0 | 6 | -3 | 7
CN(C(=O)c1cccc(NC(=O)Cc2cccc(NC(=O)C3CCN(C(=O)C4CCCC4)CC3)c2)c1)C1CCC1 | 9 | · | · | -15 | 0 | ·
CCCc1nn2c(=O)cc(CSCC(=O)Nc3ccccc3OC)nc2s1 | -4 | -4 | 0 | -4 | -22 | ·
O=S(=O)(O)c1ccc(N2N=C(c3ccccc3)CC2c2ccccc2)cc1 (centres undefined) | 19 | 1 | 6 | 1 | 3 | ·
Nc1nc(N)c(C=Nc2ccc(Br)cc2)c(Nc2ccc(Br)cc2)n1 | 36* | 1 | 0 | 26 | -24 | -5
O=[N+]([O-])c1cc(Cl)ccc1N1CCCC1 | 7 | 1 | 1 | 0 | 1 | ·
Cc1ccc(-n2c(C)cc(/C=C3\SC(=O)NC3=O)c2C)cc1 | 9 | 2 | 1 | 7 | 5 | ·
Cc1ccc(C2(c3ccc(C)cc3)CC2C(=O)Nc2ccc([N+](=O)[O-])cc2O)cc1 (centres undefined) | 48* | 11 | 7 | 18 | 32 | 43
OCCN1CCN(Cc2cc(Cl)c3cccnc3c2O)CC1 | -2 | -5 | 5 | 7 | 1 | ·
N=c1c(S(=O)(=O)c2ccc(Br)cc2)cc2c(=O)n3ccccc3nc2n1Cc1ccco1 | 49* | 8 | 0 | 9 | 0 | 12
Cc1ccc(-c2n[nH]c(=S)n2/N=C/C=C/c2ccccc2[N+](=O)[O-])cc1 | 35* | 11 | 0 | -2 | 1 | 20
O=c1nc2s/c(=C\c3ccc(-c4ccccc4[N+](=O)[O-])o3)c(=O)n2nc1-c1ccccc1 | 36* | · | · | 0 | -6 | 5
O=C(CNc1cccc2ccccc12)N/N=C/c1ccc(OC(=O)/C=C/c2ccco2)cc1 | 40* | · | · | -5 | 4 | 13
COc1ccc(-c2cc(C(=O)Nc3cccc(S(=O)(=O)NCc4ccco4)c3)c3ccccc3n2)cc1OC | 58* | 4 | 1 | 10 | 1 | 45*
COC(=O)C1=C(O)/C(=C\c2ccc(CNC(=O)C(=O)Nc3ccc(C)c(C)c3)o2)N=C1C | 34* | 4 | 0 | 70* | -1 | 7
Nc1c(C(=O)N/N=C/c2ccccc2Cl)oc2nc(-c3ccccc3)cc(-c3ccco3)c12 | 31* | 3 | 3 | -174 | -9 | -4
SMILES | NadD inh | PP1 inh | GRK2 aptamer HTS | Beta2AR agonist | Exocytosis inh | NadD inh conf
Clc1ccccc1-c1ccc(/C=N/Nc2nncc(-c3ccccc3)n2)o1 | 32* | -7 | 2 | 19 | 8 | 10
Cc1ccc(NC(=O)CN2C(=O)S/C(=C/c3ccc(O)c([N+](=O)[O-])c3)C2=O)cc1C | 35* | · | · | 2 | 2 | 34
Cc1ccc(CNC(=O)CCCn2nc(C)c3c(C)n(-c4ccccc4)nc3c2=O)cc1 | 4 | -5 | 1 | -3 | 1 | ·
COCCN(C(=O)c1csnn1)C(C(=O)NC1CCCCC1)c1ccccc1 (centres undefined) | -6 | -4 | 0 | -2 | -3 | ·
Cc1cc(NC(=O)CSc2ccc(-c3nc4cc(C)c(C)cc4[nH]3)cn2)no1 | 22 | 5 | 5 | 4 | -4 | ·
COc1ccc(OC)c(NC(=O)CS(=O)(=O)c2cn(CC(=O)N3CCOCC3)c3ccccc23)c1 | 2 | 5 | 2 | 6 | 2 | ·
O=C(CC1OC(=O)c2ccccc21)Nc1cc(Cl)ccc1N1CCCC1 (centres undefined) | 32* | 5 | 0 | -2 | 12 | 12
COc1ccc(NC(=O)c2cccc(NC(=O)c3ccccc3)c2)cc1 | -7 | 2 | 0 | 2 | -4 | ·
Cc1ccc(OCC(=O)Nc2ccc(N3CCCC3)cc2)cc1C | 32* | 13 | 0 | 5 | 0 | -8
CCOC(=O)C1=C(COC(=O)C2(C)CC2(Cl)Cl)NC(=O)NC1c1ccccc1 (centres undefined) | 5 | -1 | 2 | -2 | 0 | ·
O=C1NC[C@H](Cc2ccccc2)N(C[C@@H]2CCCN2C[C@H](Cc2ccc(O)cc2)N2C[C@H](Cc3ccccc3)N(CC3CCCCCC3)C(=O)C2=O)C1=O | 39* | · | · | · | 2 | 48*
COc1c(C(O)CC(C)C)ccc2c1C(=O)OCc1cc(C)cc(O)c1O2 (centres undefined) | 92* | -5 | 0 | -2 | -5 | -2
COC1=CCC2([N+](=O)[O-])CN(CCO)CC1([N+](=O)[O-])C2 (centres undefined) | 1 | 0 | 1 | -7 | 8 | ·
Cc1ccc2c(c1)C(=NC1CCCCC1)c1cc3ccccc3nc1-2 | -3 | 0 | 3 | 28 | 5 | ·
COc1ccc(-c2ccc3c(c2)S(=O)(=O)c2cccc(C(=O)N4CCN(c5c(Cl)cncc5Cl)CC4)c2C3=O)cc1OC | 44* | · | 3 | 24 | 3 | 17
CC1CCCC(C)N1c1nnc(NC(=O)c2cc(-c3ccc(Br)cc3)on2)s1 (centres undefined) | 41* | 1 | 0 | 2 | 3 | 20

Screens (PubChem)
